Data on two compounds can be found in PubChem BioAssay AID1567 (National Center for Advancing Translational Sciences (NCATS), 2009).

Inconclusive results are not listed. A call without a number means that no potency is given here. Active and inactive are the calls of the source. Calls follow the shape of the dose curve; as a rule, active = well fitted inhibition curve with a large enough effect; inconclusive = small, poorly fitted or top-dose-only effect, or effect the other way; inactive = no such curve, though single readings can be large or run the other way.

For the test, the target named is Thyroid hormone receptor beta (Homo sapiens) (UniProt P10828). Description: Cell-based Gene Reporter Secondary Assay to Characterize qHTS Inhibitors of the Interaction of Thyroid Hormone Receptor and Steroid Receptor Coregulator 2. From the text:
NIH Molecular Libraries Probe Production Network [MLPCN] NIH Chemical Genomics Center [NCGC] MLPCN Grant: DK058080 Assay Provider: R. Kip Guy, St. Jude Children's Research Hospital NCGC Assay Overview: Thyroid receptor (TR) regulates many homeostatic processes including basal metabolism, cardiovascular function, body weight, and lipid trafficking. TR modulators are potential therapeutics for obesity and hyperlipidemias but current thyroid analogs have undesirable side effects, particularly cardiac stimulation. This secondary assay characterized selected actives identified in the qHTS for Inhibitors of the Interaction of Thyroid Hormone Receptor and Steroid Receptor Coregulator 2. The human follicular thyroid carcinoma cell line WRO (kindly provided by Dr. M. D. Ringel) stably expresses TRbeta and a luciferase reporter gene fused to TR response element. The addition of T3 ligand elevates expression of the TRE luciferase reporter. This assay measures the transcriptional activity of compounds.
NCGC Assay Protocol Summary: Cells were maintained in RPMI 1640 culture medium supplemented with 10% heat-inactivated FBS, 0.33 mg/ml hygromycin, 0.33 mg/ml geneticin, 50 units/ml penicillin, 50 ug/ml streptomycin. […] Following incubation, plates were equilibrated at ambient temperature for 30 min, 30 ul of Bright-Glo (Promega) was added and luminescence was detected by an EnVision (PerkinElmer).
For orientation: In qHTS, concentration-response curves come from the screen itself.

Sequence of Thyroid hormone receptor beta (Homo sapiens) (P10828 whole entry, looked up): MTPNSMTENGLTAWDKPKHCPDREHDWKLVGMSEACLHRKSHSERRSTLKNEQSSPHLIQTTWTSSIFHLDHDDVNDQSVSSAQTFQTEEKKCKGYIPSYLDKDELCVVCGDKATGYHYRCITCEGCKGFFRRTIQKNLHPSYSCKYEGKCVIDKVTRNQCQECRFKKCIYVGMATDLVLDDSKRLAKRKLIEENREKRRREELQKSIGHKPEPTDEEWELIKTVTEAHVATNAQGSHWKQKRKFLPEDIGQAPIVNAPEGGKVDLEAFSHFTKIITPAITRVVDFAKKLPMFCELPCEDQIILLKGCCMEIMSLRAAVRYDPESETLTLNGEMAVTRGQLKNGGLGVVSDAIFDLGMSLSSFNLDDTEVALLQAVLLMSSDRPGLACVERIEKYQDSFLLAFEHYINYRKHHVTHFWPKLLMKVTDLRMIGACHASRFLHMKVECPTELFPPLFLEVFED

With `CCCCCn1c(N)c(C(=O)NCc2cccs2)c2nc3ccccc3nc21`, the Potency entry was “inactive”. On to `COP(=S)(OC)Oc1ccc([N+](=O)[O-])cc1`, for which the Potency was 3.98 µM (active).
